SMN2 splice enh – enhancers of SMN2 splice variant expression; HEK293 SMN2-luciferase splicing reporter, luminescence, 30-36 h; Potency, µM (highest dose often 46.1 µM), most hits filed as activators; 2.8% of 210,000 active; further: nearly all actives have a fitted effect of over 55% in size
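HEK293 cells carry an SMN2 […]–luciferase reporter in which exon 7 inclusion puts luciferase in frame. Cells were plated 10-12 h before compound addition, then incubated 30-36 h at 37C. ONE-Glo luminescence was read; sodium butyrate at 4.5 mM final served as control.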
NPC1 prom act – NPC1 promoter activation; Huh7 NPC1 promoter luciferase reporter, 24 h; Potency, µM (highest dose often 9.22 µM), most hits filed as activators; 2.4% of 320,000 active; further: nearly all actives have a fitted effect of over 60% in size
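Quantitative HTS used a cell-based reporter: Huh7 cells stably bearing the NPC1 promoter upstream of luciferase were treated with compounds for 24 h, and promoter activation was read as luminescence.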
FLuc counter – firefly luciferase modulation, counter-screen for miR-21 project | P08659 | purified FLuc, Km substrates, luminescence inhibition | Potency, µM (series often up to 57.5 µM), actives largely listed as inhibitors | 6.9% of 360,000 active; further: nearly all actives have a fitted effect of over 55% in size
Target sequence (P08659 whole entry, looked up): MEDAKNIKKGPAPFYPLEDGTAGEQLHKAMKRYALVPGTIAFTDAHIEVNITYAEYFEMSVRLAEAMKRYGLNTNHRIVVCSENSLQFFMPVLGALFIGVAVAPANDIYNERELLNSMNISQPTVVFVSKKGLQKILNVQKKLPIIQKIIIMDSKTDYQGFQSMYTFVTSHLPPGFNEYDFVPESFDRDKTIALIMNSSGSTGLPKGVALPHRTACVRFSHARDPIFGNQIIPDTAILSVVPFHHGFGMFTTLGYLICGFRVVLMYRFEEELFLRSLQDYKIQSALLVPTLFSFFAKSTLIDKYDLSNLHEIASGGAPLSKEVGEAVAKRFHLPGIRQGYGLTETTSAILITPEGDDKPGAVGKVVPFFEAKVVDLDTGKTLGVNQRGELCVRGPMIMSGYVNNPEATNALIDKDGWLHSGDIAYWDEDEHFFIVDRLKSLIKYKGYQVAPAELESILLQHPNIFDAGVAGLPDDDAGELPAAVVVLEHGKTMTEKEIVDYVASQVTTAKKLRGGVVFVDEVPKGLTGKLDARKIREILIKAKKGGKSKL
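Biochemical qHTS of compounds, final roughly 60 µM downward over six points, against 10 nM purified firefly luciferase using Km concentrations of substrates (10 uM D-luciferin, 10 uM ATP) in Tris acetate pH 7.5 buffer; luminescence output.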
ELG1 genotoxic – inducers of genotoxicity in HEK293T ELG1-luciferase cells; HEK293T ELG1-luciferase reporter, luminescence, 16 h; 1.3% of 330,000 active; Potency, µM (top dose mostly 46 µM), actives largely listed as activators; further: nearly all actives have a fitted effect of over 60% in size
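HEK293T cells expressing luciferase-tagged ELG1 were exposed to compound or DMSO vehicle for 16 hr at 37 °C and 5% CO2. Luciferase activity was then measured with ONE-Glo after 30 min at room temperature.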
Rab9 promoter act – Rab9 promoter activation; Huh7 Rab9 promoter-luciferase reporter, luminescence, 24 h; 2.8% of 320,000 active; AID 485297; Potency, µM (series often up to 9.22 µM), actives largely listed as activators; further: nearly all actives have a fitted effect of over 60% in size
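Measured in stably transfected Huh7 cells bearing a Rab9 promoter–luciferase construct: 24 h compound treatment at 37 °C, followed by luminescence detection.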
ELG1 repair inh – ELG1-dependent DNA repair inhibition. HEK293T ELG1-luciferase reporter, luminescence, 16 h; DNA damage induced by 5-fluorouridine. Potency, µM (doses to about 46.1 µM), hits mostly inhibitors. 2.3% of 330,000 active. AID 504467; further: nearly all actives have a fitted effect of over 55% in size
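Luminescence from the luciferase reporter, measured 30 min after ONE-Glo reagent at room temperature, was the read-out. Beforehand, 2,000 cells per well were exposed for 16 hr at 37 °C to 5-fluorouridine together with compound or vehicle.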
Hits are given with their value; – = inactive; ? = inconclusive; · = no result given; [ ] = remark or other dose. This is a sample that favours compounds with a hit; in the whole collection about 9.2% have one here. The call rests on the fitted dose curve; in most records, active means well fitted curve in the direction sought with a large enough effect; inconclusive means small, poorly fitted or top-dose-only effect, or another doubt; inactive means no such curve, though single readings can be large; an effect the other way counts as inactive or inconclusive.

SMILES	SMN2 splice enh	NPC1 prom act	FLuc counter	ELG1 genotoxic	Rab9 promoter act	ELG1 repair inh
CC[C@H]1c2[nH]c3ccccc3c2C[C@H]2C(=O)N(c3ccc(F)cc3)C(=O)N21	·	–	–	–	–	7.3µM
COc1ccc(CCNC(=O)Cn2nnc(-c3ccc(OC)c(OC)c3)n2)cc1OC	–	–	–	–	–	?
COc1ccccc1N(C)S(=O)(=O)c1ccc(C(=O)Nc2ccc3nc(C)sc3c2)cc1	–	–	–	–	–	26µM
Cc1cc(=O)[nH]c(N/N=C2/CCCC/C2=C\c2ccccc2)n1	·	–	–	–	–	8.2µM
O=C(Nc1nc2ccccc2[nH]1)C1CCCO1 (stereo unspecified)	–	?	?	–	?	?
O=C(CN1CCOCC1)Nc1nc(-c2ccc3c(c2)CCN3S(=O)(=O)c2ccccc2)cs1	–	–	–	–	–	?
Cc1cc(Nc2ccc(N(C)C)cc2)n2ncnc2n1	·	–	17µM	–	–	?
CC1CCCN(C(=O)C2CCN(S(=O)(=O)c3cccs3)CC2)C1 (stereo unspecified)	·	–	–	–	–	–
O=C(O)c1cc(N/N=C/c2ccc(N3CCOCC3)s2)ccc1Cl	?	?	7.57µM	?	3.16µM	?
O=C(C1CCN(S(=O)(=O)c2cccc3nsnc23)CC1)N1CCc2ccccc21	–	–	–	–	–	?
COc1ccc(C(=O)Nc2ccc3c(c2)OCCO3)cc1Br	·	1µM	1.51µM	?	1.26µM	?
COc1ccccc1C(=O)NC(=O)COc1ccc([N+](=O)[O-])cc1	·	–	–	–	–	–
CC(=O)c1ccc(-c2nnc(CCC(=O)N3CCCC(C(=O)CC(C)C)C3)o2)s1 (stereo unspecified)	·	4.47µM	19µM	?	3.55µM	?
Cc1ccc(OCc2nc3ccccc3[nH]2)cc1	3.5µM	1.4µM	1.3µM	?	0.63µM	?
COc1cc(C2=NOC(C(=O)Nc3cc(C)on3)C2)cc(OC)c1OC (stereo unspecified)	·	–	–	–	–	?
Cn1ccsc1=NC(=O)c1ccc(CS(C)(=O)=O)cc1	·	–	?	–	–	?
COC(=O)[C@@]1(Cc2ccc(OC)cc2)[C@H]2c3cc(C(=O)N(C)C)n(Cc4nc5ccccc5[nH]4)c3C[C@H]2CN1C(=O)c1ccccc1	–	·	·	·	·	·
O=C(Nc1ccn(Cc2ccccc2)n1)c1ccc(F)cc1	–	2µM	6.7µM	?	2.8µM	?
CCCc1cc(C(=O)Nc2cccc(C(C)=O)c2)no1	–	3.16µM	?	?	?	?
CCOc1cc(CNC(=O)C(NS(=O)(=O)c2cccs2)C(C)C)cc(OCC)c1OCC (stereo unspecified)	·	·	–	·	·	·
N#Cc1cccc(NC(=O)CCNS(=O)(=O)c2ccc3c(c2)CCN3C(=O)C2CC2)c1	·	·	–	·	·	·
Clc1ccc(-c2noc(CN3CCCCC3)n2)cc1	–[9.22 µM]	·	·	·	·	·
COCCNC(=O)c1ccccc1NC(=O)c1nsc2ccccc12	·	·	19µM	·	·	·
O=C(Nc1cccn(Cc2c(Cl)cccc2Cl)c1=O)c1c(Cl)cccc1Cl	–	–	–	–	–	–
CC(=O)/C(C#N)=C1\NC(=O)C(Cc2ccc(C)c(C)c2)S1 (stereo unspecified)	?	–	21µM	–	–	?
SMILES	SMN2 splice enh	NPC1 prom act	FLuc counter	ELG1 genotoxic	Rab9 promoter act	ELG1 repair inh
CCCNC(=O)NC(=O)CSc1cccc(C(F)(F)F)c1	–	–	–	–	–	–
CSc1ccc(/C=C/C(=O)c2ccc(NC(C)=O)cc2)cc1	–	–	3µM	–	–	–
COc1ccc(N(CC(=O)Nc2ccc3c(c2)OCO3)S(=O)(=O)c2ccccc2)c(OC)c1	–	–	–	–	–	15µM
O=c1cc(N2CCN(c3cccc(Cl)c3)CC2)[nH]c(=O)n1C1CCCCC1	7.9µM	–	–	?	–	–
O=c1cc(-c2ccc([N+](=O)[O-])cc2)nc2cc(-c3ccc(F)cc3)[nH]n12	–	–	?	–	–	–
Cc1cc(C)cc(-n2ccnc2SCC(=O)Nc2ccccc2F)c1	·	·	–	·	·	·
O=C(Cn1nnc2ccccc21)OCc1ccccc1	·	–	21µM	–	–	–
COc1ccc(O[C@H]2C=C[C@@H](c3ccccc3)O[C@@H]2COC(=O)CCC(C)=NO[C@@H]2O[C@H](COC(C)=O)[C@@H](OC(C)=O)[C@H](OC(C)=O)[C@H]2OC(C)=O)cc1	–	–	–	–	–	?
CN(C)c1ccc(C=C2C(=O)OC(C)(C(C)(C)C)OC2=O)cc1 (stereo unspecified)	–	–	9.5µM	–	–	–
CCOC(=O)c1sc(NC(=O)COC(=O)c2ccco2)nc1C	–	–	?	–	–	–
Cc1ccc(NC(=O)c2cc3c(-c4ccccc4)nn(-c4ccccc4)c3s2)cc1	–	·	–	·	·	·
CC1=C(C(=O)OCc2ccc3c(c2)OCO3)C(c2ccc(O)c([N+](=O)[O-])c2)NC(=O)N1 (stereo unspecified)	–	–	–	–	–	9.2µM
Cc1ccc(NC(=O)c2cc(S(=O)(=O)N3CCCC3)cn2C)cc1	·	–	–	–	–	–
NC(=O)c1ccsc1NC(=O)c1nc(-c2ccccc2)n(-c2ccccc2)n1	–	–	–	–	–	18µM
O=c1[nH][nH]cc1C=Nc1ccc(Cl)cc1Cl	–	–	7.57µM	–	–	–
Cc1ccc(-c2cc(C(=O)N3CCN(C(=O)c4ccco4)CC3)no2)cc1	–	–	?	–	–	–
O=C(CSc1nnc(NC(=O)NC2CCCCC2)s1)Nc1ccccc1F	·	·	3.01µM	·	·	·
Cc1cc(C)c2c(N)c(C(=O)NN)sc2n1	·	–	–	–	–	?
O=C(/C=C\Nc1ccc2c(c1)OCO2)c1ccccn1	–	?	0.076µM	?	?	?
COc1cc2c(cc1NC(=O)CN(C)Cc1cccc(OC)c1OC)oc1ccccc12	–	–	–	–	–	?
CC(C)(C)c1ccc(C(=O)NNC(=O)c2ccc(Cl)cc2)cc1	–	–	–	–	–	–
COc1cccc(C2C(C(N)=O)=C(C)Nc3nc(-c4ccccc4Cl)nn32)c1 (stereo unspecified)	?	–	–	18µM	–	?
Cc1cc(C)c(C(=O)COC(=O)c2ccc([N+](=O)[O-])o2)cc1C	–	–	–	–	–	–
CCCCCn1c(=O)[nH]c2cc(C(=O)N3CCN(c4ccc(C(C)=O)cc4)CC3)ccc2c1=O	·	–	–	–	–	5.8µM
CC1CCCCC12NC(=O)N(CC(=O)OCC(=O)c1ccc(OC(F)F)cc1OC(F)F)C2=O (stereo unspecified)	·	–	–	–	–	–
Cn1c(=O)c2c(nc(CN3CCN(c4ccc(F)cc4)CC3)n2Cc2ccccc2F)n(C)c1=O	–	–	–	–	–	6.51µM
COc1cc(C(=O)NC(=S)Nc2ccc(Cc3ccncc3)cc2)cc(OC)c1OC	·	–	–	–	–	13µM
Nc1c(C(=O)c2ccccc2)sc2snc(SCC(=O)c3ccccc3)c12	–	–	7.6µM	–	–	–
